Bioassay records deposited in PubChem BioAssay by National Center for Advancing Translational Sciences (NCATS).
Pf Dd2 growth – qHTS Primary assay for Inhibitors of Plasmodium falciparum Dd2 growth in vitro | P. falciparum Dd2 growth, SYBR Green, 72 h | Potency, µM (series often up to 28.9 µM), inactives show top-dose activity, negative = inhibition, most hits filed as inhibitors | 120,000 tested, 4.3% active; active = well fitted inhibition curve with a large enough effect;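 note: plate controls were DMSO vehicle for no effect and reference drug for full effect; nearly all actives have a fitted effect of over 65% in size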
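Infected erythrocytes (Dd2, 0.3% parasitemia, 2.5% hematocrit final) are added to compound in RPMI-1640/Albumax II medium, grown 72 h at 37C in low oxygen, then lysed with saponin/Triton-X containing SYBR Green and read by fluorescence.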
The depositor's hits bear a star; i = inactive; [ ] = dose if it differs, or a comment. This is one part of a sample in which hits are shown more often than they occur. Potency is the fitted concentration of half-maximal effect.

SMILES	Pf Dd2 growth
COC1C(=O)N(C2CCN(Cc3ccc(F)cc3F)CC2)C12CCOCC2 (stereo unspecified)	-8%
Cc1ccc(N2C(=O)CSC23C(=O)N(Cc2ccccc2F)c2ccccc23)cc1F (stereo unspecified)	i
CC[C@H]1CN(C(C)=O)CC[C@H]1CC(=O)Nc1nccs1	-13%[44.1 µM]
COc1cc2nc(Nc3ccc(F)cc3)nc(N)c2cc1OC	2.5µM*
c1cnc2nc(-c3ccncc3)[nH]c2c1	-19%[44.1 µM]
COc1ccc(CN2CCC(CO)(CN3CCCC3)CC2)cc1OC	-14%
COCCN1C(=O)c2cccn2CC1CNC(=O)c1cccc2nccnc12 (stereo unspecified)	-1%
CC(C)c1ccc(C2NC(=O)c3n[nH]c(-c4cccs4)c32)cc1 (stereo unspecified)	i
O=C(CN1CC2CC(C1)[C@H]1CCCC(=O)N1C2)NCCN1CCOCC1 (stereo partly specified)	11%
O=C(CN1C(=O)CCC1=O)N1CCC(c2noc(-c3ccccn3)n2)C1 (stereo unspecified)	i[5.79 µM]
O=C(Cc1ccc2c(c1)OCC2)Nc1ccc2c(c1)C(=O)N1CCC[C@H]1C(=O)N2	-18%
Cc1ccc(C)c(N2CCN(CCCNC(=O)c3cnn(-c4ccc(F)cc4)c3C3CCN(C(=O)OC(C)(C)C)CC3)CC2)c1	1.3µM*
Cc1nc2cccnc2n1CC1CCCN(S(=O)(=O)c2ccc(CC(C)C)cc2)C1 (stereo unspecified)	6.3µM*
COc1ccc(OCC(=O)Nc2c(C(=O)N3CCN(c4ccccc4)CC3)oc3ccccc23)cc1	11µM*
CCOc1ccccc1NC(=O)N1CCCCCCN(C)C(=O)[C@H]2CCC[C@H]21	11µM*
CC(C)C(=O)N1CCN(c2nc3c(s2)CC(C(=O)Nc2ccc(Cl)cc2)CC3)CC1 (stereo unspecified)	i
O=C(Nc1cnc(-c2ccccc2)nc1)c1cccc(F)c1	i
c1ccc(Nc2ncc(-c3ccccc3)c3c2OCC3)cc1	22µM*
COCC(=O)N1CCC(Oc2ccc(C(=O)N(C)C)cn2)CC1	i
CSc1ccc(-c2ccc3c(c2)C(=O)N2CCN(C(=O)CC(C)(C)C)C[C@@H]2C(=O)N3)cc1	5.6µM*
CCC(CC)C(=O)Nc1ccc([C@H]2OCC(=O)N(C)[C@@H]2CO)cc1	0%[44.1 µM]
COc1ccc(OC)c(CNC(=O)COc2ccc(NC(C)=O)cn2)c1	12%
COc1ccccc1Nc1c2c(nc3ccc(NC(=O)c4ccccc4F)cc13)CCCC2	3.5µM*
O=C(c1c(OCC2CC2)cc(=O)n2c1CCCCC2)N1CCOCC1	62%
O=C(Cc1ccc(Cl)cc1)NCc1nnc2c(-c3nc(C4CC4)no3)cccn12	i
SMILES	Pf Dd2 growth
O=C(CSc1nc(-c2ccc(Cl)cc2)nc2c1Cc1ccccc1O2)N1CCCCC1	33%
CCc1nc2c(c(-c3ccc(Cl)cc3)n1)CN(C(=O)C1CC1)CC2	-8%[44.1 µM]
COc1cccc(-c2cc(C(=O)Nc3cc(Cl)ccc3O)on2)c1	1µM*
COc1ccccc1N1CCN(c2ncccc2-c2nc(-c3ccc(Cl)cc3)no2)CC1	36%
CCC(=O)NCCC1CCN(C(=O)Nc2ccc(C)c(F)c2)CC1	-18%
Cc1cnc(-c2ccccc2)n1C1CCCN(C(=O)c2ccnn2C)C1 (stereo unspecified)	-29%
Cc1cc(OCC(=O)N(Cc2ccc(N(C)C)cc2)Cc2ccco2)cc(C)c1Cl	4%
Cc1ccc(C2C=C(c3ccccc3)Nc3nc(NS(=O)(=O)c4ccccc4)nn32)cc1 (stereo unspecified)	0%
CS(=O)(=O)N1CCCC(C(=O)NCC2CCN(Cc3ccc(F)cc3)CC2)CCNC(=O)CC1 (stereo unspecified)	12%
O=C(N1CCC[C@H]1c1nc(-c2ccccc2Cl)no1)C1(c2ccccc2)CC1	-10%
CC(=O)N1Cc2ccccc2CC2(CCN(CC3CCCC3)CC2)C1	-26%
CCOC(=O)Cn1c(=O)n(-c2ccccc2OC)c2nc(-c3ccccc3F)nc(C(N)=O)c21	-30%
O=C(c1ccco1)N1CCN(C(=O)c2cnn(-c3cccc(F)c3)c2C2CCNCC2)CC1	2%
CC(C)S(=O)(=O)N1CCC(N(Cc2cccnc2)C2CCOCC2)CC1	16%
CN(CCNC(=O)CN1CC2CC(C1)[C@H]1CCCC(=O)N1C2)C1CCCCC1 (stereo partly specified)	-14%
CCNC(=O)c1coc(COc2ccc3c(c2)C(c2ccc(F)cc2)N(C(=O)CC(C)C)CC3)n1 (stereo unspecified)	1.4µM*
CCCCN(C)CCCNC(=O)Cn1ncc2c3ccccc3n(Cc3ccccc3F)c2c1=O	5.6µM*
CC[C@H]1CN(C(=O)N2CCOCC2)CC[C@H]1CC(=O)NCc1ccccc1	-14%[44.1 µM]
Cn1nc2n(c1=O)CCN(C(=O)NC1CCCCC1)CC2	4%
O=[S+]([O-])(c1cccnc1)c1nnn2c1nc(NC1CCCC1)c1ccccc12	-1%
Cc1noc2ccc(-c3ccccc3OCc3ccccc3)nc12	-20%[44.1 µM]
CN(C)CC1(O)CCN(C(=O)Cn2cc(C(=O)C3CC3)c3ccccc32)C1 (stereo unspecified)	-5%
N#Cc1nc(/C=C/c2ccc(F)cc2)oc1N1CCN(c2ccccc2)CC1	60%
O=C(c1ccc(Cn2cccn2)o1)N1CCC2(CC1)c1ccccc1CC2O (stereo unspecified)	-11%
CCCS(=O)(=O)c1ncc(Cl)c(C(=O)N(Cc2ccccc2)Cc2ccco2)n1	8%
SMILES	Pf Dd2 growth
CC(=O)N1CCN(Cc2nc3c(n2Cc2ccccc2)C(=O)N(Cc2cccc(Cl)c2)CCN3)CC1	-14%
CCCNC(=O)CN1C(=O)NC(c2ccccc2OCC)C2=C1COC2=O (stereo unspecified)	1%
CC1(C)[C@H](Cc2cc(CO)on2)C[C@@H]1NC(=O)c1ccco1	1%[44.1 µM]
COc1ccc(CCNC(=O)Cc2ccc(N(Cc3ccccc3)C(=O)c3ccco3)cc2)cc1	-7%
Cc1ccc(Nc2c(-c3ccccc3O)nc3ccc(Br)cn23)cc1	-17%
Cc1noc([C@@H]2CNC[C@H]2CO)n1	i
CS(=O)(=O)N1CCC(Oc2ccccc2-c2nc(C3CC3)no2)C1 (stereo unspecified)	i
O=C1Nc2ccccc2CC12CN(Cc1ccc(C(F)(F)F)cc1)C2	54%
Cc1cccc(-c2noc([C@@H]3Cc4nc[nH]c4CN3Cc3ccc(C(=O)O)cc3)n2)c1	i
CC(C)N1C[C@H](O)C[C@H]1c1nc(-c2cccc([N+](=O)[O-])c2)no1	-12%[44.1 µM]
COC(=O)C1=C(C)N(Cc2cccc(Cl)c2)C(=O)CC1c1ccccc1Cl (stereo unspecified)	i
CC(Oc1ccccc1)C(=O)N1CCN(C(=O)c2nnn3c2COC(c2ccccc2)C3)CC1 (stereo unspecified)	-7%
O=C(c1ccc(F)cc1Cl)N1CCC(n2cc(-c3nc(C4CC4)no3)nn2)C1 (stereo unspecified)	50%
c1ccc(-c2noc(-c3cncnc3Nc3ccc4c(c3)OCCO4)n2)cc1	i
O=C(Cc1c[nH]c2ncc(-c3cccnc3)cc12)NCc1cccc(F)c1	6.3µM*
